Pf growth 96h – Primary qHTS for delayed death inhibitors of the malarial parasite plastid, 96 hour incubation; 6.9% of 320,000 active; AID 504834, 2011; P. falciparum luciferase reporter growth, 96 h; Potency, µM (series often up to 28.7 µM), inactives show at the top dose activity change, negative = inhibition, hits mostly inhibitors
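Readout is luminescence from an integrated firefly luciferase in P. falciparum. Red cells, 2% hematocrit and 0.05% parasitemia final, were cultured with compound through two parasite generations (96 hours) at 37 C, 5% CO2.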
AmpC inh detg – qHTS Inhibitors of AmpC Beta-Lactamase (assay with detergent). P00811. AmpC hydrolysis of nitrocefin, absorbance 480 nm, 0.01% Triton. AID 485294, 2010. 0.041% of 370,000 active. Potency, µM (top dose mostly 114 µM), inactives show at the highest dose activity change, negative = inhibition, most hits filed as inhibitors;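 also: 0% = no-compound wells and -100% = no-enzyme wells; nearly all actives have a fitted effect of over 25% in size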
Target sequence (P00811 whole entry, looked up): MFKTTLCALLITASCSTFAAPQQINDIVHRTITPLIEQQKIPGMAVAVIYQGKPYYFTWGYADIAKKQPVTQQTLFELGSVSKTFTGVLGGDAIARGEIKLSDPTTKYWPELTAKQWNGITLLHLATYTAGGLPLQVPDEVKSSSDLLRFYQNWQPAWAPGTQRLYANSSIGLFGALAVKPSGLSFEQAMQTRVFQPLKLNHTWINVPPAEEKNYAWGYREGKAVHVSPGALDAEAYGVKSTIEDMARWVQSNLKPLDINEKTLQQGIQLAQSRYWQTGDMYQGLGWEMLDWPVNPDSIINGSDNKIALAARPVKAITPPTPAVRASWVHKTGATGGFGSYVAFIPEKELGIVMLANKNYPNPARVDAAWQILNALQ
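AmpC (5.3 nM in the dispensed reagent) in 20 mM phosphate pH 7.0 with 0.01% (detergent screen) or 0.0001% Triton X-100 was preincubated with compounds for 15 min at room temperature. Nitrocefin was then added from an 800 uM solution, and hydrolysis was followed at 480 nm.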
HCV inhibitor – qHTS Assay for Inhibitors of Hepatitis C Virus (HCV). Potency, µM (titrated, usually from 41.8 µM), for the others: top-dose activity change, negative = inhibition, most hits filed as inhibitors. 3.4% of 340,000 active. AID 651820, 2012. Huh7.5.1 HCVcc-Cre infection, luciferase reporter, 44 h
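Whole-lifecycle infectious HCVcc-Cre system; cells 1,000/well, compound then virus (~0.5 moi) added 4 h after plating, 44 h culture. Luciferase read 15 sec following 15 min substrate incubation, room temp.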
Pf growth 48h – Primary qHTS for delayed death inhibitors of the malarial parasite plastid, 48 hour incubation. P. falciparum luciferase growth in erythrocytes, 48 h. Potency, µM (titrated, usually from 28.7 µM), inactives show top-dose activity change, negative = inhibition, usual class: inhibitors. 5.9% of 310,000 active. AID 504832, 2011
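Compounds are pin-transferred into medium, infected erythrocytes (2% hematocrit, 0.1% parasitemia final) are added, and plates sit one parasite generation at 37 C in 5% CO2. Detection reagent is then added and luminescence measured.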
AMA1-RON2 inh – qHTS for Inhibitors of AMA1-RON; Towards Development of Antimalarial Drug Lead: Primary Screen | Potency, µM (doses to about 58.2 µM), for the others: top-dose activity change, negative = inhibition, usual class: inhibitors | AlphaScreen AMA1-biotinylated RON2 peptide binding | 0.2% of 360,000 active | Plasmodium falciparum AMA1 (3D7) - RON2 peptide interaction;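 also: 0% = vehicle wells and -100% = peptide control; nearly all actives have a fitted effect of over 45% in size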
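AMA1 (3D7) with his tag at 25 nM final met compounds first, then biotinylated RON2 peptide at 25 nM; detection used donor plus acceptor beads, 10 µg/mL apiece, read by AlphaScreen after 30 min at room temperature.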
AmpC no deterg – qHTS Inhibitors of AmpC Beta-Lactamase (assay without detergent) | 0.52% of 330,000 active | AmpC nitrocefin hydrolysis, absorbance 480 nm, 0.0001% Triton | Potency, µM (titrated, usually from 57.1 µM), inactives show at the highest dose activity change, negative = inhibition, actives largely listed as inhibitors;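 also: plate controls were no compound for no effect and no enzyme for full effect; nearly all actives have a fitted effect of over 20% in size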
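AmpC (5.3 nM in the dispensed reagent) in 20 mM phosphate pH 7.0 with 0.01% (detergent screen) or 0.0001% Triton X-100 was preincubated with compounds for 15 min at room temperature. Nitrocefin was then added from an 800 uM solution, and hydrolysis was followed at 480 nm.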
Active calls of the source: *; ? = inconclusive; / = no result shown; [ ] = another dose, or the depositor's remark. Only some compounds are listed: those with a hit (about 11% of all), similar ones and a draw of the others. Calls follow the shape of the dose curve; as a rule, active = well fitted curve in the direction sought with a large enough effect; inconclusive = small, poorly fitted or top-dose-only effect, or another doubt; inactive = no such curve, though single readings can be large; an effect the other way counts as inactive or inconclusive. Unless noted, % is scaled to controls: 0 for no effect and ±100 for the full control effect; potency is read from the fitted curve at half-maximal effect.

SMILES	Pf growth 96h	AmpC inh detg	HCV inhibitor	Pf growth 48h	AMA1-RON2 inh	AmpC no deterg
O=C(Nc1cccc2ncccc12)c1ccc(Cl)cc1	6.6µM*	-3%	10%	?	?	-5%
Cn1c(CCn2ccccc2=O)nc2cc(NC(=O)COc3ccccc3)ccc21	10µM*	?	10%	-1%	5%	8%
COc1cc(NC(=O)C(NC(=O)C2CCC(C)CC2)C(C)C)cc(OC)c1OC (centres undefined)	/	8%	/	/	/	/
CCn1cc(C(=O)OCC(=O)Nc2cc(OC)cc(OC)c2)c(=O)c2ccc(C)nc21	/	10%	/	/	/	/
Cc1ccc2nc(-c3ccccn3)cc(C(=O)N3CCN(c4ncccn4)CC3)c2c1	2.6µM*	-12%	3%	22%	8%	0%
CCOc1ccc(Sc2cc(C(=O)NCCc3ccc(OC)c(OC)c3)c3ccccc3n2)cc1	/	7%	/	/	/	/
Cc1cc(Nc2ccc(Br)c(C)c2)n2nc(C)nc2n1	10µM*	-13%	-5%	0.26µM*	25%	-2%
Cc1cccc(CCNC(=O)CN(c2ccc(C(C)C)cc2)S(=O)(=O)c2c(C)nn(C)c2C)c1	/	7%	/	/	/	/
COc1ccc2c(c1)OC[C@H]1[C@H]2N2C(=O)CN(Cc3ccc(Cl)cc3)C(=O)[C@@]2(C)[C@H]1c1ccccc1	?	0%	11µM*	2.9µM*	50%	3%
O=C(Nc1cccc(Cl)c1)Nc1nc(-c2ccc(Cl)cc2)cs1	27%	-13%	?	?	22%	-38%
COc1ccc2[nH]c(C)c(CCNCc3cc(OC)c(OC)c(OC)c3)c2c1	52%	3%	?	?	-3%	14%
COc1ccc(NS(=O)(=O)c2cc(NC(=O)C3CCCO3)ccc2N2CCCC2)cc1 (centres undefined)	-23%	1%	11%	-3%	25%	35%
COc1cc2[nH]c(C(=O)N(C)Cc3ccccc3)cc2c(OC)c1OC	?	2%	-23%	?	-10%	34%
CCOc1ccc(C2c3[nH]c4ccccc4c3CCN2C(=O)CSc2ccccc2)cc1 (centres undefined)	/	-9%	/	/	/	/
CSc1sc(C(=O)N2CCCCC2)c(-c2cccs2)c1C#N	3%	-2%	8%	-2%	-13%	5%
CCCCn1c2c(c(=N)c3c1CCC3)CCC2	0.033µM*	-14%	?	0.15µM*	-3%	-2%
O=C1[C@H]2[C@@H](c3ccc(F)cc3)N3C(=O)N(c4cccc(F)c4)C(=O)[C@@]3(Cc3ccc(Cl)cc3)[C@H]2C(=O)N1C1CCCCC1	8.3µM*	-11%	-19%	15µM*	3%	-54%
Cc1ccc(Cn2ccc(NC(=O)c3cc(-c4cccs4)on3)n2)cc1	?	-11%	-3%	10µM*	9%	-23%
N#C/C(=C\c1ccc(-c2ccccc2C(=O)O)o1)c1nc2ccccc2[nH]1	?	?	-7%	/	-19%	-21%
Cc1c(C(=O)N2CCC(C)CC2)c(S(=O)(=O)N2CCN(c3cccc(Cl)c3)CC2)c(C)n1C	/	12%	/	/	/	/
COc1ccc(-c2onc(C)c2C)cc1S(=O)(=O)N1CCN(c2ccc(Cl)cc2)CC1	/	3%	/	/	/	/
CCOC(=O)c1ccc(NC2SC(=O)N(Cc3cccc(C(=O)O)c3)C2=O)cc1 (centres undefined)	/	-3%	/	/	/	/
CCn1c(N2CCN(C(=O)C34CC5CC(CC(C5)C3)C4)CC2)nc2ccccc21	/	1%	-16%	13µM*	23%	40%
CCC(C)(C)n1nnnc1CN(Cc1ccc(Cl)cc1)Cc1ccco1	?	-2%	?	10µM*	4%	4%
Cc1ccc(S(=O)(=O)N2CCN(C(=O)c3ccc(S(=O)(=O)N4CCCC4)cc3)CC2)cc1	7.4µM*	-1%	3%	?	11%	0%
SMILES	Pf growth 96h	AmpC inh detg	HCV inhibitor	Pf growth 48h	AMA1-RON2 inh	AmpC no deterg
CCOc1ccc2nc(NC3=NC(c4ccc(OC)cc4)CC(=O)N3)nc(C)c2c1 (centres undefined)	10µM*	-13%	8.9µM*	?	?	105%
CCOCCc1nnc(NC(=O)CS(=O)(=O)c2ccc(C)cc2)s1	0.23µM*	-7%	14%	0%	-5%	-22%
Cc1ccc(-c2nc3cnccn3c2Nc2ccccc2)o1	-19%	-8%	2%	/	3%	-4%
CCc1ccccc1NC(=O)CSc1ncccc1C(=O)O	/	3%	/	/	/	/
CCc1ccc(/C=N/NC(=O)c2cc(C3CC3)nc3ccc(Br)cc23)s1	?	1%	22µM*	/	0%	-27%
Cc1nc(N2CCN(Cc3nc4ccccc4[nH]3)CC2)c2oc3ccccc3c2n1	5.9µM*	0%	?	?	41%	142%
CCCC(=O)Nc1cccc(-c2nc3cc(C)c(C)cc3o2)c1C	/	13%	/	/	/	/
CC(C)CCNC(=O)C(c1ccc(O)cc1)N(Cc1cccs1)C(=O)C1COc2ccccc2O1 (centres undefined)	47%	?	13µM*	?	-12%	-32%
Cc1ccnc(NC(=O)CCC(=O)N(CC(=O)NCCc2ccccc2)c2ccc(F)cc2)c1	-13%	-6%	-8%	-12%	-6%	2%
COc1ccc(CNC(=O)C2CCN(S(=O)(=O)c3ccc4nc5c(c(C(=O)O)c4c3)CCCC5)CC2)cc1	/	-9%	/	/	39%	/
Cc1cccc(CS(=O)(=O)c2ncc(Cl)c(C(=O)Nc3nnc(C(C)C)s3)n2)c1	?	-1%	11µM*	?	66%	16%
COc1ccc(Nc2ccccc2NC(=O)c2ccccc2Br)cc1	2.1µM*	5%	?	1.7µM*	?	-29%
CCCCCC(=O)N/N=C/c1ccco1	13µM*	4%	9%	27%	23%	-4%
CCn1ncc(/C=N/N=C2\CCC3C4CCc5cc(O)ccc5C4CCC23C)c1C (centres undefined)	1.7µM*	?	4%	/	4%	58%
COc1cccc(Nc2nc(N)nc(C(F)(F)F)n2)c1	55%	-9%	-21%	62%	1%	-16%
O=C1C(=O)c2ccccc2C(O)=C1c1cccc([N+](=O)[O-])c1	7.4µM*	5%	-17%	?	-5%	-14%
CCCn1c(=O)c2sccc2n2c(CCCC(=O)Nc3ccccc3F)nnc12	/	15%	/	/	/	/
CC1CCN(C(=O)c2ccc(N3CC4CC(C3)c3cccc(=O)n3C4)c([N+](=O)[O-])c2)CC1 (centres undefined)	2.3µM*	-7%	33%	9%	7%	-2%
COc1ccc(NC(=O)C(NC(=O)/C=C\c2ccc3c(c2)OCO3)c2ccccc2)cc1 (centres undefined)	/	5%	/	/	/	/
